From PubChem BioAssay AID1711 (National Center for Advancing Translational Sciences (NCATS), 2009) come the findings set out here.

Results filed as inconclusive are left out. A call without a number means that no potency is given here. Active and inactive are the calls of the source. Calls come from the whole dose curve; as a rule, active = well fitted curve in the direction sought with a large enough effect; inconclusive = small, poorly fitted or top-dose-only effect, or another doubt; inactive = no such curve, though single readings can be large or run the other way.

The assay deals with Caspase-1 (Homo sapiens) (UniProt P29466). The assay can be described thus: Concentration-Response Counterscreen for Tau: Redox Active Inhibitors of Caspase-1. To be noted: purified caspase-1, Ac-WEHD-AFC fluorescence kinetic; series mostly up to 40.6 µM. An excerpt: NIH Molecular Libraries Probe Production Network [MLPCN] NIH Chemical Genomics Center [NCGC] MLPCN Grant: X01 MH083262-01 Assay Provider: Carlo Ballatore, University of Pennsylvania NCGC Assay Overview: The microtubule-associated protein tau is an abundant protein in the axons of neurons that stabilizes microtubules. With its ability to modulate microtubule dynamics, tau contributes directly or indirectly, to key structural and regulatory cellular functions. Particularly important is the influence tau exerts on axonal transport, which allows signaling molecules, trophic factors and other essential cellular constituents to travel along the axons. Under pathological conditions, tau becomes sequestered into insoluble aggregates called neurofibrillary tangles. This phenomenon is believed to have pathological consequences by promoting axonal transport deficits that ultimately lead to synaptic dysfunction and neuronal loss. To examine the selectivity of tau fibrillization inhibitors, compounds were tested in an in vitro assay for caspase-1 activity. This assay is a counterscreen for tau fibrillization inhibitors to identify non-specific oxidizing agents; an active site cysteine in caspase-1 must remain in a reduced state and the enzyme is inactivated by oxidative compounds. Caspase-1 activity was monitored using a profluorescent substrate that upon enzymatic cleavage yields a fluorescent probe that is detectable at 405 nm excitation and 525 nm emission. Scheer, J. M., Wells, J. A., and Romanowski, M. J. (2005) Protein Expression and Purification 41, 148-153.
Sequence of Caspase-1 (Homo sapiens) (P29466 whole entry, looked up): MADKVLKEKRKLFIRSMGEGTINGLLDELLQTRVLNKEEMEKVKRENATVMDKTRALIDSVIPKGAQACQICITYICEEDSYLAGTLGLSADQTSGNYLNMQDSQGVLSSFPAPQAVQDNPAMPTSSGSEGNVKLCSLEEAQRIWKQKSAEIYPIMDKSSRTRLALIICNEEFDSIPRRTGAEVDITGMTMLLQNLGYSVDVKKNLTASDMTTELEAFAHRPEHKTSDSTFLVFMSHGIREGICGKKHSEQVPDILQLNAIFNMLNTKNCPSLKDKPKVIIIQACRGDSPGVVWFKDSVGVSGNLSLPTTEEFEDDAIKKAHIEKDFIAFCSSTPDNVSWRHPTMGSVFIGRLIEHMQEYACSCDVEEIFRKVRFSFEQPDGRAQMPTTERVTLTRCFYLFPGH
NCGC Assay Protocol Summary: Caspase-1, kindly provided by Dr. James Wells (University of California, San Francisco), was purified and assayed at 100 nM in buffer containing 50 mM HEPES pH 7.5, 50 mM KCl, 200 mM NaCl, and 0.1% CHAPS. Caspase-1 was dispensed at 3 uL/well into black solid 1536-well plates and incubated 5 min with various concentrations of test compound, with subsequent addition of 1 ul/well Ac-WEHD-AFC substrate (20 uM final concentration). Within 1 minute of substrate addition, fluorescence intensity (405 nm excitation and 525 nm emission) was measured on a ViewLux (PerkinElmer) every 30 s for 10 min. The first 3 minutes of fluorescence values were linear and used to calculate the slope of substrate conversion as a measure of enzyme activity.
For `Nc1scc2c(C(=O)O)nn(-c3ccccc3)c(=O)c12`, the Potency result was “inactive”.

In the case of `CCOC(=O)c1nn(-c2ccccc2F)c(=O)c2c(N)scc12`, the Potency result was “inactive”.

For the molecule `CC(=O)Nc1sc(C)c2cnn(-c3ccccc3)c(=O)c12`, the Potency result is “inactive”.

Regarding `CCOC(=O)c1nn(-c2ccc(Cl)c(Cl)c2)c(=O)c2c(N)scc12`, the Potency entry was “inactive”.

Turning to `Nc1scc2c(C(=O)N3CCOCC3)nn(-c3ccccc3)c(=O)c12`, the Potency entry is “inactive”.

`Nc1scc2c(CO)nn(-c3ccccc3)c(=O)c12`: the Potency entry is “inactive”.

Consider `CCOC(=O)c1ccc(-n2nc(C(=O)OCC)c3csc(N)c3c2=O)cc1`, for which the Potency entry was “inactive”.

In the case of `CCOC(=O)c1nn(-c2ccccc2)c(=O)c2c(N)scc12`, the Potency entry is “inactive”.

As to `CCOC(=O)c1nn(-c2ccccc2)c(=O)c2c(NC(C)=O)scc12`, the Potency entry was “inactive”.

Turning to `CCOC(=O)c1nn(-c2cccc(C(F)(F)F)c2)c(=O)c2c(N)scc12`, the Potency result is “inactive”.

With `CCOC(=O)c1nn(-c2ccc(F)cc2)c(=O)c2c(N)scc12`, the Potency entry was “inactive”.

As for `CCOC(=O)c1nn(-c2ccc(OC)cc2)c(=O)c2c(N)scc12`, the Potency entry was “inactive”.

For `COc1ncc(-c2ccccc2)cc1N`, the Potency was 15.8 µM (active).

On to `Nc1cc(-c2ccccc2)c[nH]c1=O`, for which the Potency was 7.94 µM (active).

With `Nc1nn(-c2ccccc2)c(=O)c2c(N)scc12`, the Potency result is “inactive”.

Take `CCOC(=O)c1nn(-c2ccc(C)cc2)c(=O)c2c(N)scc12`: the Potency result was “inactive”.

In the case of `CCOC(=O)c1nn(-c2ccccc2)c(=O)c2c(NC(=O)c3ccccc3)scc12`, the Potency result was “inactive”.

On to `CCOC(=O)c1nn(-c2ccc(C)c(C)c2)c(=O)c2c(N)scc12`, for which the Potency entry was “inactive”.

With `CCOC(=O)c1nn(-c2ccccc2)c(=O)c2c(N)sc(C)c12`, the Potency result was “inactive”.
